Assay results published in the supplement of paper PMC10127200.
Structures can show the parent of a compound that is named as a salt.

Experiments:
Experiment in all cases: Euclidean distance of Cell Painting phenotypic profile (signed KS, 77 features) to DMSO centroid (dimensionless distance); 5 or 10 uM (library dependent); higher = stronger phenotypic change vs DMSO (phenoactivity)
Conditions in all cases: 48 h
786-O = tested on: 786-O
How it was run: (§1)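 Five cancer lines and a healthy fibroblast line received library compounds at 10 or 5 uM (library-dependent, 0.1% DMSO final) for 48 h. Stained cells were imaged confocally at 20X (9 fields/well). Harmony extracted 77 features, each scored as a signed Kolmogorov-Smirnov statistic against same-plate vehicle wells. Profiles were plate-position corrected, correlation-weighted and replicate-averaged at the top dose. Phenoactivity is the Euclidean distance from each profile to the median vehicle profile.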

A549 = tested on: A549
How it was run: as §1

DU145 = tested on: DU145
How it was run: as §1

FB = tested on: FB
How it was run: as §1

HEPG2 = tested on: HEPG2
How it was run: as §1

OVCAR4 = tested on: OVCAR4
How it was run: as §1

Structure (SMILES)	Euclidean distance (786-O)	Euclidean distance (A549)	Euclidean distance (DU145)	Euclidean distance (FB)	Euclidean distance (HEPG2)	Euclidean distance (OVCAR4)
C=CCc1ccc(O)c(OC)c1 [Eugenol]	0.982	1.21	0.897	0.958	0.497	1.51
Cc1cccc(CC(=O)N2CCc3c2ccc(-c2cn(C)c4ncnc(N)c24)c3F)n1	1.25	2.13	1.84	1.96	1.24	1.35
O=C(O)c1cn(-c2ccc(F)cc2)c2cc(N3CCNCC3)c(F)cc2c1=O [Sarafloxacin HCl]	1.11	0.812	1.78	0.799	0.601	0.719
CC(C)OC(=O)CCC/C=C\C[C@@H]1[C@@H](/C=C/C(F)(F)COc2ccccc2)[C@H](O)C[C@@H]1O [Tafluprost]	1.72	1.49	0.876	1.25	0.711	0.833
CC12CCC(CC1=O)C2(C)C (stereo not drawn) [Camphor]	0.669	0.742	0.875	0.818	0.352	1.67
Cc1cn[nH]c1 [Fomepizole]	0.803	0.542	1.4	0.868	1.97	0.897
CC(C)(CO)[C@@H](O)C(=O)NCCC(=O)NCCSSCCNC(=O)CCNC(=O)[C@H](O)C(C)(C)CO [D-Pantethine]	1.1	1.2	0.679	1	0.969	1.35
O=C1Nc2ccc(Cl)cc2[C@@](C#CC2CC2)(C(F)(F)F)O1 [Efavirenz]	1.21	1.3	2.23	1.28	0.747	1.1
OC[C@H]1O[C@@H](c2ccc(Cl)c(Cc3ccc(O[C@H]4CCOC4)cc3)c2)[C@H](O)[C@@H](O)[C@@H]1O	0.965	0.753	1.39	0.912	0.52	0.801
CC[C@@]1(O)C(=O)OCc2c1cc1n(c2=O)Cc2cc3c(CN(C)C)c(O)ccc3nc2-1 [Topotecan]	3.37	4.25	3.94	3.77	3.31	2.85
COc1cc2nccc(Oc3ccc(NC(=O)C4(C(=O)Nc5ccc(F)cc5)CC4)cc3)c2cc1OC [Cabozantinib malate (XL184)]	1.85	2.98	1.3	2.84	1.89	2.25
O=C1NC(=O)/C(=C/c2ccc3c(c2)OC(F)(F)O3)S1	1.35	1.7	1.51	1.44	1.13	0.892
C=CC(=O)Nc1cccc(Nc2nc(Nc3ccc(Oc4ccnc(C(=O)NC)c4)cc3)ncc2F)c1	1.82	1.47	1.48	2.2	2.3	1.63
CC(C)(C)c1cc(NC(=O)Nc2ccc(-c3cn4c(n3)sc3cc(OCCN5CCOCC5)ccc34)cc2)no1 [Quizartinib (AC220)]	3.28	2.67	1.42	1.43	2.93	1.37
C[C@]12C[C@H](O)[C@H]3[C@@H](CCC4=CC(=O)CC[C@@]43C)[C@@H]1CC[C@@H]2C(=O)CO [Corticosterone]	1	1.47	1.47	1.15	0.619	1.04
CC(C)[N+](C)(CCOC(=O)C1c2ccccc2Oc2ccccc21)C(C)C [Propantheline bromide]	0.803	0.839	0.798	0.725	0.423	0.718
C/C=C\c1ccc(OC)cc1 [cis-Anethole]	0.571	0.784	0.864	0.765	0.671	1.2
C[S+](CC[C@H](N)C(=O)[O-])C[C@H]1O[C@@H](n2cnc3c(N)ncnc32)[C@H](O)[C@@H]1O (stereo partly drawn) [Ademetionine]	0.708	1.02	0.772	0.885	0.304	0.658
CC(C)(O)c1cc(Nc2cc(Oc3cn(C4CC4)nc3C3CCOCC3)ccn2)ccn1	0.999	0.879	1.32	1.38	1.09	1.36
CC(=O)OCC(COC(C)=O)OC(C)=O [Triacetin]	1.28	0.762	1.03	1.11	1.02	0.787
Cc1cc2c(F)c(Oc3ncnn4cc(OC[C@@H](C)O)c(C)c34)ccc2[nH]1	2.22	1.25	1.36	1.71	1.24	1.6
CC1C(=O)OC2C(O)C34C5CC(C(C)(C)C)C36C(OC(=O)C6O)OC4(C(=O)O5)C12O (stereo not drawn) [Ginkgolide B]	0.999	1.63	0.921	1.25	2.11	1.3
CCOC(=O)c1ccc(NC2CCCCC2)c(N)c1 [Ferrostatin-1 (Fer-1)]	0.915	1.54	1.71	1.18	0.921	1.09
O[C@@H]1CO[C@H]2[C@@H]1OC[C@@H]2O [Isosorbide]	1.15	0.673	1.24	1.02	0.565	1.64

Structure (SMILES)	Euclidean distance (786-O)	Euclidean distance (A549)	Euclidean distance (DU145)	Euclidean distance (FB)	Euclidean distance (HEPG2)	Euclidean distance (OVCAR4)
CC(C)C(=O)Oc1ccc(CO)cc1[C@H](CCN(C(C)C)C(C)C)c1ccccc1 [Fesoterodine Fumarate]	0.902	1.2	1.33	0.688	1.16	1.69
NC(=O)NO [Hydroxyurea]	1.25	0.771	1.13	0.703	0.79	1.18
CN1CCOC(c2ccccc2)c2ccccc2C1 (stereo not drawn) [Nefopam HCl]	1.21	0.668	0.813	1.07	0.77	1.29
COc1cc2ncnc(Oc3cccc(NC(=O)Nc4cc(C(C)(C)C(F)(F)F)on4)c3)c2cc1OC	0.889	2.41	1.19	1.02	0.923	1.88
Clc1ccc(COC(Cn2ccnc2)c2ccc(Cl)cc2Cl)cc1 (stereo not drawn) [Econazole]	1.06	1.25	0.98	1.02	1.09	0.709
COC(=O)[C@@H]1CC2=CC(=O)CC[C@]2(C)[C@@]23O[C@@H]2C[C@@]2(C)[C@@H](CC[C@@]24CCC(=O)O4)[C@H]13 [Eplerenone]	1.18	0.666	0.81	0.974	1.38	0.746
CCCCCC(=O)O[C@]1(C(C)=O)CC[C@H]2[C@@H]3CCC4=CC(=O)CC[C@]4(C)[C@H]3CC[C@@]21C [Hydroxyprogesterone caproate]	0.774	1.41	2.27	1.18	0.603	0.921
CC1=CC[C@@](O)(C(C)C)CC1 [Terpinen-4-ol]	0.644	0.999	0.827	0.873	0.873	0.882
CNC(=O)c1ccccc1Nc1nc(Nc2ccc(N3CCOCC3)cc2OC)ncc1Cl	2.97	3.02	2.18	3.92	2.08	3.5
C=CC[C@@H]1/C=C(\C)C[C@H](C)C[C@H](OC)[C@H]2O[C@@](O)(C(=O)C(=O)N3CCCC[C@H]3C(=O)O[C@H](/C(C)=C/[C@@H]3CC[C@@H](O)[C@H](OC)C3)[C@H](C)[C@@H](O)CC1=O)[C@H](C)C[C@@H]2OC [Tacrolimus (FK506)]	0.986	1.47	2.38	1.07	0.59	0.647
Cc1oc(=O)oc1CN1CCN(c2cc3c(cc2F)c(=O)c(C(=O)O)c2n3C(C)S2)CC1 (stereo not drawn) [Prulifloxacin (NM441. AF 3013)]	1.38	0.71	0.968	0.785	1.9	0.841
Cc1ccc(Cl)cc1N(CC(=O)Nc1c(F)cccc1F)S(C)(=O)=O	0.896	1.9	0.886	0.614	0.565	0.763
CC(C)CCCCC(=O)N[C@@H](CCN)C(=O)N[C@H](C(=O)N[C@@H](CCN)C(=O)N[C@H]1CCNC(=O)[C@H]([C@@H](C)O)NC(=O)[C@H](CCN)NC(=O)[C@H](CCN)NC(=O)[C@H](CC(C)C)NC(=O)[C@@H](Cc2ccccc2)NC(=O)[C@H](CCN)NC1=O)[C@@H](C)O [Polymyxin B sulphate]	1.64	0.815	1.39	1.53	0.717	0.928
COc1ccc2cc3[n+](cc2c1OC)CCc1cc2c(cc1-3)OCO2 [Berberine HCl]	0.872	1.5	0.626	0.96	1.8	0.946
O=C(c1cc(Cc2n[nH]c(=O)c3ccccc23)ccc1F)N1CCN(C(=O)C2CC2)CC1	1.56	1.23	0.958	1.7	1.21	1.11
Nc1ccn([C@H]2CC[C@@H](CO)O2)c(=O)n1 [Zalcitabine]	1.06	0.768	1.6	0.942	2.07	1.13
O=C(O)CCc1nc(-c2ccccc2)c(-c2ccccc2)o1 [Oxaprozin]	1.01	0.794	0.541	0.987	1.16	1.28
N#CC(c1ccnc(OCc2ccc(CN3CCOCC3)cc2)n1)c1nc2ccccc2s1 (stereo not drawn) [Bentamapimod]	1.54	1.83	1.31	1.81	1.38	1.36
C[C@H]1CNC(=O)c2cnn3ccc(nc23)N[C@H](C)c2cc(F)ccc2O1	4.06	4.83	5.02	3.45	2.14	4.45
COc1ccc(Cl)cc1C(=O)NCCc1ccc(S(=O)(=O)NC(=O)NC2CCCCC2)cc1 [Glyburide]	1.1	0.731	1.49	1.27	2.08	1.32
O=C(O)c1ccccc1OP(=O)(O)O [Fosfosal]	0.982	0.849	0.86	0.671	0.711	1.11
CC(=O)OCC(=O)[C@@]1(O)CC[C@H]2[C@@H]3CCC4=CC(=O)C=C[C@]4(C)[C@H]3[C@@H](O)C[C@@]21C [Prednisolone Acetate]	1.1	2.13	2.13	1.96	0.76	2.1
Cn1c(N2CCCCS2(=O)=O)nc(C(=O)NCc2ccc(F)cc2)c(O)c1=O	3.24	2.86	4.79	2.83	3.37	3.36
CC(=O)NS(=O)(=O)c1ccc(N)cc1 [Sulfacetamide Sodium]	1.12	0.648	1.22	0.694	0.673	1.05
